# Test results as given in PubChem BioAssay (EPA / NIEHS).
# The source made the active and inactive calls. The calls were made as follows: active = hit-call score of the fitted dose curve at least 0.9, where 1 is the maximum; inconclusive = response in the unintended direction; inactive = score below 0.9.
# Biological target: Androgen Receptor/SRC-1 Co-activator, AR (gene 367) (UniProt P10275)
# Experiment: OT_AR_ARSRC1_0960: Odyssey Thera (OT) 16-hour HEK293T Protein-Complementation Assay for Androgen Receptor/SRC-1 Co-activator (AID 2283353);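 also: actives raise the signal above DMSO so potency reflects increased AR and SRC-1 complex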
# Description: OT_AR_ARSRC1_0960 is a cell-based, single-readout assay that uses HEK293T, a human kidney cell line, with measurements taken at 16 hours after chemical dosing in a 384-well plate.OT_AR_ARSRC1_0960 is one of one assay component(s) measured or calculated from the OT_AR_ARSRC1_0960 assay. It is designed to make measurements of protein fragment complementation, a form of binding reporter, as detected with fluorescence intensity signals by Protein-fragment Complementation technology.Data from the assay component OT_AR_ARSRC1_0960 was analyzed into 1 assay endpoint. This assay endpoint, OT_AR_ARSRC1_0960, was analyzed in the positive analysis fitting direction relative to DMSO as the negative control and baseline of activity. Using a type of binding reporter, measures of receptor for gain-of-signal activity can be used to understand the binding at the pathway-level as they relate to the gene AR. Furthermore, this assay endpoint can be referred to as a primary readout, because the performed assay has only produced 1 assay endpoint. To generalize the intended target to other relatable targets, this assay endpoint is annotated to the nuclear receptor intended target family, where the subfamily is steroidal.
# Protein-fragment complementation assay, or PCA, is a method for the identification and quantification of protein-protein interactions. In the PCA, the proteins of interest ("bait" and "prey") are each covalently linked to fragments of a third protein (e.g. DHFR, which acts as a "reporter"). Interaction between the bait and the prey proteins brings the fragments of the reporter protein in close proximity to allow them to form a functional reporter protein whose activity can be measured. The OT AR / SRC-1 assay assessed androgen receptor chemical interactions using a rapidly maturing, intensely fluorescent mutant of YFP known as Venus, rationally dissected into two separate fragments. […] Fusion constructs were transfected into HEK293T cells with a (Gly4Ser)2 linker between the AR/SRC-1 and YFP fragment genes to facilitate complementation when interacting proteins bring fragments into close proximity. The construct is stably expressed in HEK293T cells. […] Images were acquired on an Evotec Opera at 2 wavelengths (488 and 635nm), and the ratio of fluorescence in the nucleus relative to fluorescence in the cytoplasm (N/C Ratio) in the 488nm channel was calculated for a minimum of 400 cells per image. Both agonists and antagonists of the AR receptor induce nuclear translocation to varying degrees. […] The OT AR/SRC-1 assay was also run for 16 hours (see description for OT_AR_ARSRC1_0960).
# Sequence of Androgen Receptor/SRC-1 Co-activator, AR (gene 367) (P10275 whole entry, looked up): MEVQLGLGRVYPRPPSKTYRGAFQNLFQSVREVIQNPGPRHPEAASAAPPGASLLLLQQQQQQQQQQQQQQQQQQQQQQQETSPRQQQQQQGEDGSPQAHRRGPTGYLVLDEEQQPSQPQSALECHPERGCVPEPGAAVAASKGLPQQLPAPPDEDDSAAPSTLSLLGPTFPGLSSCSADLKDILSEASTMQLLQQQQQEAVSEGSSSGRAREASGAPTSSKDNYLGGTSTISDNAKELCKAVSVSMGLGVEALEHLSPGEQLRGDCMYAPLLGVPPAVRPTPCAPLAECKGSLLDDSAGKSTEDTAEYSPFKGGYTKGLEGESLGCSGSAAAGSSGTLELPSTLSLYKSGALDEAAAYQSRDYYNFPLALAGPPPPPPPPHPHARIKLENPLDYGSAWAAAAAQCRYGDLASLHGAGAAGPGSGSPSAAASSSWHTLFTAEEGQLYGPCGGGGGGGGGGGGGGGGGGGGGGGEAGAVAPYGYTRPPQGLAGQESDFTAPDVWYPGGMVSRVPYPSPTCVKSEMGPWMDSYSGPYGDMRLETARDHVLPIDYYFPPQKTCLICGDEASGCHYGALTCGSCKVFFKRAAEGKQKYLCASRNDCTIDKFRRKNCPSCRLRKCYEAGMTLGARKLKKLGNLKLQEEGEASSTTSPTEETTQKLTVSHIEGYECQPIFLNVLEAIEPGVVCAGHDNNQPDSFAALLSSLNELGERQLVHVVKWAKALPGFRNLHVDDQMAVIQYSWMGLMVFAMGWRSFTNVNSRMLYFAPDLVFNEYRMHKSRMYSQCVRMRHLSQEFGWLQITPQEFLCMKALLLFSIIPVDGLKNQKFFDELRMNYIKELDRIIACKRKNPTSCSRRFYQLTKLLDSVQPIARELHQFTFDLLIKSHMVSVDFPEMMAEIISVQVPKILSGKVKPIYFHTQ
Compound,AC50,outcome
COc1cc(-c2nc(NC(=O)c3cc4cc(C)cc(C)c4n3CC(=O)O)sc2CCC2CCCCC2)c(OC)cc1Cl,10.5 µM (active),
Cc1ccc(C)c(C)c1,,inactive
Cc1ccccc1Cl,,inactive
COCCOCCOC,,inactive
COc1cc(C=O)ccc1O,,inactive
CCOc1ccc2c(c1)C(C)=CC(C)(C)N2,,inactive
Cc1cccc(C)c1O,,inactive
CCCCCCCCCCC,,inactive
CN[C@H]1CC[C@@H](c2ccc(Cl)c(Cl)c2)c2ccc(S(N)(=O)=O)cc21,17.4 µM (active),
COc1ccc(C)cc1N,,inactive
CC(C)(C)c1cc(O)c(C(C)(C)C)cc1O,50 µM (active),
Cc1ccc(C)c(O)c1C,,inactive
Cc1nc(-c2ccc3c(c2)CCN(CCC2CCC(NC(=O)/C=C/c4ccc(F)cc4)CC2)CC3)no1 (stereo not drawn),,inactive
Cc1cccc(Nc2cc(Cl)nc(SCC(=O)O)n2)c1C,,inactive
COc1ccc2c(c1)c(CC(=O)O)c(C)n2C(=O)c1ccc(Cl)cc1,,inactive
Cc1cc(NC(=O)C(=O)O)cc(C)c1Oc1ccc(O)c2c1CCC2,,inactive
Cc1ccc(N(C)C)cc1,,inactive
CNC(=O)[C@H]1O[C@@H](n2cnc3c(NCc4cc(Cl)ccc4OCc4cc(C)no4)ncnc32)[C@H](O)[C@@H]1N,,inactive
CCCCCC(=O)O,,inactive
CC(=O)Oc1ccccc1C(=O)O,,inactive
COc1ccc(S(=O)(=O)N2C(=O)[C@@](c3ccccc3OC)(N3C[C@H](O)C[C@H]3C(=O)N(C)C)c3cc(Cl)ccc32)c(OC)c1,40.4 µM (active),
COCCOC[C@H](CC1(C(=O)NC2CCC(C(=O)O)CC2)CCCC1)C(=O)Oc1ccc2c(c1)CCC2 (stereo partly drawn),,inactive
Cc1cccc([N+](=O)[O-])c1C,,inactive
